LANA-H2B inh – blocks KSHV LANA binding to histone H2A/H2B. cell-free LANA-H2A/H2B peptide, fluorescence polarization. actives 0.6% (n = 320,000). Q9QR71. inhibition, % (concentration not given with the values). AID 2629; in the data active means inhibition mostly above about 10%, no sharp cut-off; inactive means mostly below about 6.7%
m5-HT2A agonist – activates the mouse 5-HT2A serotonin receptor | CHO-K1 mHTR2A beta-arrestin complementation, luminescence; percent of 30 µM serotonin response | activation, % at 7.6 µM | actives 0.66% (n = 360,000);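 active means activation above a run cutoff, the mean activation of all tested compounds plus 3 SD, cut at about 14% in these data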;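 further: 0% = plate median of compound wells and 100% = 30 µM serotonin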
TLR9-MyD88 inh – TLR9-MyD88 interaction inhibition. AID 504734. actives 0.21% (n = 340,000). inhibition, % at 4.98 µM. CHO BLA complementation TLR9-MyD88, CCF4 FRET ratio. Q9NR96+Q99836;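 active means inhibition above the mean over all tested compounds plus 3 SD, cut at about 21% in these data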;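 further: 0% = DMSO only wells and 100% = clavulanate BLA inhibitor control wells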
Rtt109 HAT inh – C. albicans Rtt109 histone acetyltransferase inhibition | Q5AAJ8 | purified Rtt109/Vps75, ThioGlo CoA-SH fluorescence, 4 h | inhibition, % at 34.9 µM | actives 0.16% (n = 330,000);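 active means inhibition of at least 50% in every replicate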
TLR4-MyD88 BLA – TLR4-MyD88 interaction inhibition in cells. O00206+Q99836. inhibition, % at 8.4 µM. actives 0.18% (n = 200,000). AID 861. HeLa CL3-4 TLR4/MyD88 BLA complementation, FRET ratio; in the data active means inhibition above about 25%;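 further: 0% = vehicle and 100% = reference inhibitor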
NOD2-RIPK2 inh – blocks binding of human NOD2 to RIPK2 | CHO BLA complementation NOD2-RIPK2, CCF4 ratio | inhibition, % at 4.98 µM | AID 624267 | actives 0.38% (n = 360,000) | O43353; in the data active means inhibition above about 21%;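 further: 0% = vehicle only and 100% = reference blocker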
MOR ag counter – activates human mu opioid receptor in HTR2A counterscreen. activation, % at 9.3 µM. U2OS OPRM1 beta-arrestin PathHunter, luminescence; DMSO 0%, DAMGO 9.3 µM 100%. AID 624380. actives 5.3% (n = 2,300). shares compounds with m5-HT2A agonist;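 active means mean activation above the mean of DMSO-only wells plus 3 SD, cut at about 0.5% in these data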
Target sequence (P35372 whole entry, looked up): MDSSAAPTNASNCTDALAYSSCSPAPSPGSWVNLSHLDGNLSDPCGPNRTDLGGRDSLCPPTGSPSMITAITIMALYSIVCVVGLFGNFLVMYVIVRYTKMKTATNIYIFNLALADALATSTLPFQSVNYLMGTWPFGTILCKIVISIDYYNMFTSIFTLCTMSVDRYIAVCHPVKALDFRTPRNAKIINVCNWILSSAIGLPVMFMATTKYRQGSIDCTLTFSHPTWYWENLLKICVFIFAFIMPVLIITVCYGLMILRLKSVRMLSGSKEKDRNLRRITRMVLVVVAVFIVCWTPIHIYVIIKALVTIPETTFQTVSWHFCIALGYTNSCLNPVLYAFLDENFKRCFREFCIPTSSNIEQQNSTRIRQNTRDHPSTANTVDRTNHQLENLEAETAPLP
HTR2A ag conf – confirmation of mouse HTR2A serotonin receptor agonists; shares compounds with m5-HT2A agonist; CHO-K1 PathHunter beta-arrestin recruitment, luminescence; DMSO 0%, 30 µM serotonin 100%; activation, % at 7.6 µM; actives 19% (n = 2,300); AID 624381;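 active means mean activation across triplicates above the hit threshold derived in the original primary screen, cut at about 15% in these data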
The depositor's hits bear a star; · = not tested or not shown. Rows were chosen to be rich in hits. Some 1.8% of all compounds tested hit in one or more screens of this group.

SMILES	LANA-H2B inh	m5-HT2A agonist	TLR9-MyD88 inh	Rtt109 HAT inh	TLR4-MyD88 BLA	NOD2-RIPK2 inh	MOR ag counter	HTR2A ag conf
CCC[C@@H]1C=C(C(=O)OCC)[C@H](c2ccccc2)N1S(=O)(=O)c1ccc(C)cc1	·	4	·	·	·	-8	·	·
CC(C)CC(OC(=O)c1nsc(Cl)c1Cl)C(=O)NCc1cccs1 (stereo unspecified)	-4	2	4	-5	-7	-7	·	·
C=CCN1CCc2nc(N)sc2CC1	·	50*	7	-9	-3	-7	-1	151*
CC(=O)Nc1ccc(SCCN2CC[C@@H](C)CCC2=O)cc1	0	7	-14	-7	·	-2	·	·
Cc1ccc(-n2nnnc2C(=Cc2ccc(N(C)C)cc2)c2nnnn2-c2ccc(C)cc2)cc1	-2	0	-7	4	6	8	·	·
Cc1cc(C=C2C(=O)c3ccccc3C2=O)c(C)n1-c1ccccc1	2	1	0	-5	10	-3	·	·
C[C@H](NC(=O)c1[nH]cnc1C(=O)Nc1ccc(CNC(=O)OC(C)(C)C)cc1)C(=O)OC(C)(C)C	-6	19*	0	0	·	-1	0	2
CCc1ccccc1NC(=O)c1cc(S(=O)(=O)N2CCc3ccccc32)cn1C	2	28*	-3	-4	·	-4	0.7*	-2
Cn1ncc2c(Nc3ccc(Br)cc3)nc(Nc3ccc(Br)cc3)nc21	-4	0	2	0	·	-12	·	·
COCCCC1CCN(C(=O)c2cc(COc3ccc(C)nc3)on2)CC1	-1	8	-10	-3	·	-3	·	·
CCCCCC(=O)N1C[C@H](n2cc(COC(=O)c3ccccc3)nn2)[C@@H](O)C[C@@H]1c1ccc(OC)cc1	·	1	-2	·	·	-2	·	·
CN(CC(=O)Nc1cccc(F)c1)C(=O)c1ccccc1Sc1ccccc1C#N	0	-7	1	8	·	-4	·	·
COC(CNC(=O)c1ccc2c(c1)nc(C)n2-c1ccc(F)c(F)c1)OC	0	15*	-1	-14	18	9	-1	-3
COc1ccc(N(C)C(=O)c2ccc(NC(=O)CCS(=O)(=O)c3cccs3)cc2)cc1	1	15*	1	14	·	-14	-1	-1
O=[N+]([O-])c1ccc(C=NNc2ccccc2)cc1	·	2	16	11	·	5	·	·
COc1ccc(NC(=O)CCc2nnc3ccc(N4CCC(C)CC4)nn23)cc1	-5	-5	-11	2	·	4	·	·
CC/C(=N\NC(=O)C1CCCC1)c1cccc(Br)c1	4	-3	-7	5	·	-7	·	·
N#Cc1sc2nc3c(c(-c4ccco4)c2c1N)CCCC3	-4	19*	17	-14	6	7	0	2
Cc1cc(NC(=O)c2cccc(S(=O)(=O)N3CCCCC3)c2)no1	1	18*	0	2	·	-7	0	-1
Cc1cc(C)c(CSc2ncnc3nc[nH]c23)c(C)c1	1	2	-1	-5	-3	-1	·	·
Cc1cc(-c2ccc3ccccc3c2)n2ncnc2n1	7	21*	-3	10	1	-1	0	1
O=C1CC(=O)Nc2cc(S(=O)(=O)N3CCOc4ccccc43)ccc2N1	9	26*	-2	15	·	-2	-1	-2
CN(Cc1ccccc1F)C(=O)COc1ccc(C(=O)c2ccccc2)cc1	4	-3	-2	1	·	0	·	·
CC(NC1c2ccccc2-c2ccccc21)c1ccccc1 (stereo unspecified)	9	0	-11	0	·	-12	·	·
CCc1ccc(NC(=O)c2sccc2-n2cccc2)cc1	0	15*	6	7	7	5	0	-5
SMILES	LANA-H2B inh	m5-HT2A agonist	TLR9-MyD88 inh	Rtt109 HAT inh	TLR4-MyD88 BLA	NOD2-RIPK2 inh	MOR ag counter	HTR2A ag conf
Cc1cc(NC(=O)/C(C#N)=C/c2ccco2)n(-c2ccccc2)n1	-2	-1	-4	6	-5	-6	·	·
CCc1ccc(/C=C2\Oc3c(ccc(O)c3CN3CCN(C)CC3)C2=O)cc1	4	-3	0	13	·	15	·	·
COc1ccc(CCNC(=O)c2ccc(CS(=O)(=O)c3ccc(C)cc3)o2)cc1OC	0	6	-5	-8	6	1	·	·
CCCCC(=O)Nc1ccc(Cl)cc1F	·	17*	-28	·	·	-6	0	2
COc1ccc(S(=O)(=O)NC(C)C(=O)NCc2cccnc2)cc1C (stereo unspecified)	-4	15*	0	6	·	-10	0	-1
Cc1ccc(NC(=O)C2CCCN2C(=O)OCc2ccccc2)cc1F (stereo unspecified)	5	15*	-12	7	·	5	0	-5
CC1CCCC(NC(=O)C2CCN(S(=O)(=O)N3CCOCC3)CC2)C1C (stereo unspecified)	6	0	3	-7	21	12	·	·
O=C(O)c1ccc2c(c1)C(=O)N(c1ccc(OCc3ccccc3)cc1)C2=O	4	17*	-1	2	·	-17	0	0
CC(/C=C/C1(O)C(C)CC(O)CC1(C)C)OC1OC(CO)C(O)C(O)C1O (stereo unspecified)	7	39*	-9	-2	·	-8	-1	-1
COc1ccc(Cl)cc1CC1(C)C(=O)Nc2ccc(-c3ccccc3OC)cc21 (stereo unspecified)	·	21*	·	·	·	-7	0	17*
COc1ccc(C(=O)CC(=O)C(=O)NCCc2cccc(C)c2)cc1	-2	17*	-12	1	-15	-2	0	-3
COc1ccc(OC)c(NC(=O)CCn2cccc2)c1	3	1	3	4	7	-3	·	·
O=C(C1CC1)N1CCN(c2nc3ccccc3s2)CC1	-2	0	8	-6	3	-5	·	·
Cc1cc(C)cc(CC(=O)N2CCC2(C)C(=O)NS(=O)(=O)c2ccc(C#N)cc2)c1 (stereo unspecified)	·	16*	·	·	·	-2	-1	-3
CCC(c1nnnn1-c1ccc(OC)cc1)N1CCN(C/C=C/c2ccccc2)CC1 (stereo unspecified)	·	15*	·	·	·	1	-1	24*
